Laboratory results taken from article PMC7862700, “An all-to-all approach to the identification of sequence-specific readers for epigenetic DNA modifications on cytosine”.

Columns and labels:
Assay in all cases: DAPPL (digital affinity profiling via proximity ligation, sequencing); 10 mM Tris-HCl pH 7.5, 50 mM NaCl, 1 mM DTT, 4% glycerol, room temperature, 30 min; GST-TFs on glutathione beads, 16-mer random dsDNA library, 0.1% formaldehyde crosslink after washing; high values mean tight binding
Details in all cases: protein: recombinant; tags: N-terminal GST; dsDNA, one strand shown
[1] = target: T1, ELK1 (Homo sapiens, UniProt P19419 1-428)
T1 sequence: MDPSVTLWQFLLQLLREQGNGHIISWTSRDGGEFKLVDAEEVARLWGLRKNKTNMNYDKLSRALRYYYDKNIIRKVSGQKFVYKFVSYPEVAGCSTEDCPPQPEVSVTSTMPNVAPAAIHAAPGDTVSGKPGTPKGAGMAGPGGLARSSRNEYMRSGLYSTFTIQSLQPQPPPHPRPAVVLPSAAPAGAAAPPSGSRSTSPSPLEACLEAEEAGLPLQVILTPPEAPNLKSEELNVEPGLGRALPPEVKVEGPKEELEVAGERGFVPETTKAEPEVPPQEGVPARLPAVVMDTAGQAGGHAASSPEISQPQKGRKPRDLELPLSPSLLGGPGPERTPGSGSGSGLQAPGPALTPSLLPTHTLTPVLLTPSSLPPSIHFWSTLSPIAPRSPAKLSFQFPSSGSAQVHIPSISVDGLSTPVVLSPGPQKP
Outline: (§1)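 Binding signal is each hexamer's read frequency for a factor divided by its frequency in the tag-only sample. The factors were GST-fused human transcription factors from yeast, captured on glutathione beads, DNA-barcoded and pooled with that sample. Pools were incubated with 200 nmole of a random double-stranded 16-mer DNA library in Tris/NaCl/DTT/glycerol buffer at room temperature for 30 min, then washed, crosslinked with 0.1% formaldehyde, proximity-ligated with BsaI/T4 ligase (1 h, 37 °C), PCR-amplified and sequenced on an Illumina NextSeq500.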

[2] = target: T2, GABPA (Homo sapiens, UniProt Q06546 1-454)
T2 sequence: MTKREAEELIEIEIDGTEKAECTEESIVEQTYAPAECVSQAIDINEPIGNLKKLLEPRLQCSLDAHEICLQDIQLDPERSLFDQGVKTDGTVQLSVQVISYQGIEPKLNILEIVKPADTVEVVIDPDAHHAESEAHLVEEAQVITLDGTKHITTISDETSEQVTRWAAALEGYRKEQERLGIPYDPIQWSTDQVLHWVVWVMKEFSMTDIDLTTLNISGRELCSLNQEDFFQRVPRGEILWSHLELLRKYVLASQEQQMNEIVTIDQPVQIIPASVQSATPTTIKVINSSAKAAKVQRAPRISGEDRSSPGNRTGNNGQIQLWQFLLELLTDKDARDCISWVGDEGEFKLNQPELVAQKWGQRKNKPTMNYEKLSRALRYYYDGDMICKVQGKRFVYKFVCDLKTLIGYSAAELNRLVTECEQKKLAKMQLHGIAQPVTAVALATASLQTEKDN
Outline: as §1

[3] = target: T3, ERG (Homo sapiens, UniProt P11308 1-479)
T3 sequence: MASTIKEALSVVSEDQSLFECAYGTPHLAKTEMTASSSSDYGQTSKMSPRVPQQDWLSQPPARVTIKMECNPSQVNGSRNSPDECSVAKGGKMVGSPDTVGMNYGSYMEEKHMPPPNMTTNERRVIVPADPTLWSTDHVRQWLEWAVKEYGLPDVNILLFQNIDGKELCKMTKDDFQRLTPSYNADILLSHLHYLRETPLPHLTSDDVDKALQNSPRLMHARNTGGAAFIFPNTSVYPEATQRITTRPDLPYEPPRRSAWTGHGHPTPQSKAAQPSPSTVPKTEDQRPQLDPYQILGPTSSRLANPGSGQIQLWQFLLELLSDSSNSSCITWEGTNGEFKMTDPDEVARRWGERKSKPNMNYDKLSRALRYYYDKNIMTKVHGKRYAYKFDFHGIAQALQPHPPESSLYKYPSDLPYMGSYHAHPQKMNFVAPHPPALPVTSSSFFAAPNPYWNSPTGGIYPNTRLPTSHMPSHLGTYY
Outline: as §1

[4] = target: ELF1 (Homo sapiens, UniProt P32519 1-619)
Chain of ELF1 (P32519 whole entry): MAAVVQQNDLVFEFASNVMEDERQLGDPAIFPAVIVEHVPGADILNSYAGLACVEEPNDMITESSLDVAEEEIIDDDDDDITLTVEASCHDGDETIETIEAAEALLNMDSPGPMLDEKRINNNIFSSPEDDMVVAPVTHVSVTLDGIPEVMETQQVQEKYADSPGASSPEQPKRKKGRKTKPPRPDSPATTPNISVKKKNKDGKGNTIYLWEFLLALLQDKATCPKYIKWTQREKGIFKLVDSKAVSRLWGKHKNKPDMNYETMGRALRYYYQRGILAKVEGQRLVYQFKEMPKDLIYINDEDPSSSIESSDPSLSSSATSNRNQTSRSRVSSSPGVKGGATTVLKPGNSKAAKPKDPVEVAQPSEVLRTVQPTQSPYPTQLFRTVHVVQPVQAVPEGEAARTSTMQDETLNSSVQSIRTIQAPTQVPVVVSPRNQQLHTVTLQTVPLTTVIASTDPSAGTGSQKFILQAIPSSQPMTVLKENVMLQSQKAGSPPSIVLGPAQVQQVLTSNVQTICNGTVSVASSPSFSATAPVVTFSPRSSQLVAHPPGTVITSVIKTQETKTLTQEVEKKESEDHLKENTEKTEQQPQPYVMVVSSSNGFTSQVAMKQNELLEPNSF
Outline: as §1

[5] = target: T4, EHF (Homo sapiens, UniProt Q9NZC4 1-300)
T4 sequence: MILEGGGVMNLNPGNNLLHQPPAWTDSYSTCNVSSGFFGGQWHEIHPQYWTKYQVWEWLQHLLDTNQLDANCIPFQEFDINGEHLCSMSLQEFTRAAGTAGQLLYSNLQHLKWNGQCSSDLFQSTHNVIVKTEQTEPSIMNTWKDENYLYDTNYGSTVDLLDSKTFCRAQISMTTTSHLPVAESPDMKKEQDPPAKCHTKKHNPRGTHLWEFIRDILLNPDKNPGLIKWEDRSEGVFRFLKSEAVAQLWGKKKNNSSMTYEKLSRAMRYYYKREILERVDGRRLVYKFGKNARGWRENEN
Outline: as §1

[6] = target: SPIB (Homo sapiens, UniProt Q01892 1-262)
Chain of SPIB (Q01892 whole entry): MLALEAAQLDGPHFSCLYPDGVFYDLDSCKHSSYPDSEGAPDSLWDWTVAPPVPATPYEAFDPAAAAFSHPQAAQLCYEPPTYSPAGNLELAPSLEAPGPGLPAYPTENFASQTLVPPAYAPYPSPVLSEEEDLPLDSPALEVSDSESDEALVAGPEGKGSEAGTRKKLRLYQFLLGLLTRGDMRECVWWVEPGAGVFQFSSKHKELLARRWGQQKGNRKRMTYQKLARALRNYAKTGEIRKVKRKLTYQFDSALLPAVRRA
Outline: as §1

[7] = target: T5, FEV (Homo sapiens, UniProt Q99581 1-238)
T5 sequence: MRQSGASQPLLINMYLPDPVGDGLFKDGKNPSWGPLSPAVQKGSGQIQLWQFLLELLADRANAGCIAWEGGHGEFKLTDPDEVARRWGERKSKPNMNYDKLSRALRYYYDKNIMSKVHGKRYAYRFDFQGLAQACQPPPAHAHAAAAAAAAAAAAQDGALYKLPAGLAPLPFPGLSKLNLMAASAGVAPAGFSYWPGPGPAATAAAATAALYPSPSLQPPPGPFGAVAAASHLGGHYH
Outline: as §1

[8] = target: ETV5 (Homo sapiens, UniProt P41161 1-510)
Chain of ETV5 (P41161 whole entry): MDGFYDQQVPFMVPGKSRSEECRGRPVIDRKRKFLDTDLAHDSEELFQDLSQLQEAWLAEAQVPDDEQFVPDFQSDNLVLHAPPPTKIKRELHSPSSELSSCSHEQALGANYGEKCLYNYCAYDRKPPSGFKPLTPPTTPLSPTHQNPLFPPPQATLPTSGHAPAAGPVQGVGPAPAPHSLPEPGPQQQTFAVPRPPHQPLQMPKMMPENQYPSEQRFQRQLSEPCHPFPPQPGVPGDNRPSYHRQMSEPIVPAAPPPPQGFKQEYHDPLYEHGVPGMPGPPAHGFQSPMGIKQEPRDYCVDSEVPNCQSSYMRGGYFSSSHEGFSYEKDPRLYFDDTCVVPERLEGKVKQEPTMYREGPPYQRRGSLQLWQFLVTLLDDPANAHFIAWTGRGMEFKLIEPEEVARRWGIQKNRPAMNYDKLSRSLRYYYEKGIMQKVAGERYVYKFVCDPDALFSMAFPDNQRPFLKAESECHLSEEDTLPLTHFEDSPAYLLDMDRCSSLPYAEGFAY
Outline: as §1

[9] = target: ELF4 (Homo sapiens, UniProt Q99607 1-663)
Chain of ELF4 (Q99607 whole entry): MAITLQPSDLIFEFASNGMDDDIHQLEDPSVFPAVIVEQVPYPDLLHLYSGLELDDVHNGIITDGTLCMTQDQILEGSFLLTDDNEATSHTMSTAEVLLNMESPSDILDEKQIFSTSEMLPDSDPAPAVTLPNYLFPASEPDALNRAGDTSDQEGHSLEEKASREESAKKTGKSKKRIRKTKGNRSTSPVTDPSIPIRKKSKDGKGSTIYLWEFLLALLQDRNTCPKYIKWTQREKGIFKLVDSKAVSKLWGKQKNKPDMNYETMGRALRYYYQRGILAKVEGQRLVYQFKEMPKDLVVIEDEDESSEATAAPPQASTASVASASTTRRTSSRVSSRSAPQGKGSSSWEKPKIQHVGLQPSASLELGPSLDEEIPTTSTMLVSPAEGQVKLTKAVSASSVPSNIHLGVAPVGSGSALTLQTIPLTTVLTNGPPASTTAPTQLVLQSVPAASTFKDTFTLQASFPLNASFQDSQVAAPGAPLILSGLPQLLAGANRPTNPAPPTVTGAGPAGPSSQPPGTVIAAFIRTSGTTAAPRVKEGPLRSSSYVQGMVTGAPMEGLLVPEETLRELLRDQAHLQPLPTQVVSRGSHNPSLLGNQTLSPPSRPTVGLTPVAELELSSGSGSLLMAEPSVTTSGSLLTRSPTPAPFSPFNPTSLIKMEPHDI
Outline: as §1

Sequence: CTAGCG
- binding signal [1]: 1.12 fold enrichment (6-mer frequency, TF over GST control)
- binding signal [2]: 1.32 fold enrichment (6-mer frequency, TF over GST control)
- binding signal [3]: 1.19 fold enrichment (6-mer frequency, TF over GST control)
- binding signal [4]: 1.11 fold enrichment (6-mer frequency, TF over GST control)
- binding signal [5]: 1.18 fold enrichment (6-mer frequency, TF over GST control)
- binding signal [6]: 1.17 fold enrichment (6-mer frequency, TF over GST control)
- binding signal [7]: 1.15 fold enrichment (6-mer frequency, TF over GST control)
- binding signal [8]: 1.22 fold enrichment (6-mer frequency, TF over GST control)
- binding signal [9]: 1.1 fold enrichment (6-mer frequency, TF over GST control)
